From ChEMBL document CHEMBL3988442, “University of Dundee, Small-Polar-MMV Screening Library” (2021)
The whole screen tested about 48,000 compounds, of which about 13,000 (27%) showed an effect of 50% or more. This is one part of the list.

tested on: Wolbachia pipientis; assay: Anti-Wolbachia Cell-Based Screen; type: functional; design: scale not given: in the data most compounds retested in dose-response had high values; settings: 5 µM

| SMILES | Percent Effect [%] |
| --- | --- |
| Cc1cccc(-n2cc(C(=O)N3CCCC(n4ccnc4)C3)nn2)c1 (configuration not stated) | 7.382 |
| COc1ccccc1CCN[C@@H]1c2ccccc2C2(CCNCC2)[C@H]1O | -1.43 |
| Cc1cc(C(=O)NCC2(C(N)=O)CCOCC2)nn1C(C)(C)C | 9.321 |
| Cn1ncc2c1C(COCC1CC1)N(C(=O)c1ccncn1)CC2.O=C(O)C(F)(F)F (configuration not stated) | 6.391 |
| O=C(c1cnccn1)N1CCN(Cc2ccncc2)c2ncccc2C1 | -4.343 |
| CCC(C(=O)NC1CCCCC1)n1cccc(OC)c1=O (configuration not stated) | -2.043 |
| COCCNS(=O)(=O)c1cccc2c1CN(C(=O)c1cnccn1)CC2 | -8.732 |
| Cc1cccc2c1nc1n2[C@@H](CNC(=O)CCC(=O)O)COC1 | -14.2 |
| Cc1cnc(-c2nc(C3CCCN(Cc4cccs4)C3)no2)cn1 (configuration not stated) | 85.43 |
| CN(Cc1ccsc1)C(=O)c1cccc(S(=O)(=O)NCC2CCCO2)c1 (configuration not stated) | 104.2 |
| Cc1ccc2c(c1)N(C(=O)c1cc[nH]c(=O)c1)CC(C)O2 (configuration not stated) | 102.6 |
| CC(Cn1cccn1)NC(=O)NCCN1CCCCCC1=O (configuration not stated) | -10.88 |
| CN(Cc1ccc(F)cc1)Cc1nc(-c2cnccn2)no1 | -0.4176 |
| CCN(CC)C(=O)CN(C)C(=O)c1cc(-c2cccc(Cl)c2)no1 | -12 |
| CC(CCc1ccccc1)NC(=O)CN1CCOCC1 (configuration not stated) | -21.53 |
| O=C(O)[C@@H]1CN(Cc2ccc3nsnc3c2)C[C@H]1c1cccnc1 | -24.04 |
| COc1ccc(C2=CNC(C(F)(F)F)=CC2N)cc1 (configuration not stated) | 99.44 |
| CCc1cc(C(=O)N2CCC3(CCCN(CCOC)C3=O)C2)cs1 (configuration not stated) | -4.642 |
| COc1ccc(CN2CCN(C(C)c3nc(C4CC4)no3)CC2)cc1 (configuration not stated) | 8.61 |
| CCN1CCC2(CC1)CC(NC(=O)c1c[nH]cn1)c1ccccc1O2 (configuration not stated) | -7.488 |
| Cc1[nH]c2ccccc2c1CCNC(=O)N1CCC2(C1)OCCO2 | 5.663 |
| COCC1CN(C(=O)COc2ccccc2)Cc2cn(C)nc21.O=C(O)C(F)(F)F (configuration not stated) | -8.714 |
| CSC(C)C(=O)N1CCCN(Cc2cnn(C(C)C)c2)CC1 (configuration not stated) | -3.847 |

| SMILES | Percent Effect [%] |
| --- | --- |
| C=C(C)CN1CCC(n2cc(C3CCCC3)nn2)CC1 | 14.96 |
| Cc1cnc(NCC(C)(C)N2CCN(C)CC2)nc1 | -0.3057 |
| Cc1ccc(CN(C)C(=O)c2cccc(NC(N)=O)c2)o1 | -0.4854 |
| CN(C)CCN1CC(C(=O)NCc2cccc(-n3cccn3)c2)CC1=O (configuration not stated) | 7.096 |
| COCCN1CCCc2sc(C(=O)N3CCCN(C)CC3)nc21.O=C(O)C(F)(F)F | -1.049 |
| Cl.O=C(NCCn1nc(C2CCNC2)c2cccnc21)c1ccccn1 (configuration not stated) | 108.3 |
| CCc1noc(CS(=O)(=O)C(C)c2nc(C3CC3)no2)n1 (configuration not stated) | -17.73 |
| CC(=O)N(C)C(c1cccc(F)c1)c1ccccn1 (configuration not stated) | 87.32 |
| Cc1ccc(C2CSCCN2CC(=O)N2CCOCC2)cc1 (configuration not stated) | 2.726 |
| CNC(=O)C1Cn2ccnc2C2(CCN(C(=O)CC3CCCC3)CC2)O1.O=C(O)C(F)(F)F (configuration not stated) | -0.06928 |
| Cc1ccc(C(=O)N2CCC3(CC2)CC(NC(=O)C(C)C)CO3)cc1 (configuration not stated) | -11.34 |
| Cc1ccccc1C1CCN(C(=O)CCNS(C)(=O)=O)C1 (configuration not stated) | -0.3491 |
| CN(Cc1ccsc1)C(=O)CN1CCCCC1Cn1cccn1 (configuration not stated) | -3.818 |
| COc1cccc(-c2n[nH]c3c2CN(C(=O)C2=C(C)OCCO2)CC3)c1 | 9.828 |
| Cn1cc(C2CCCN2C(=O)CS(=O)(=O)C2CCCC2)cn1 (configuration not stated) | 4.822 |
| Cc1ccccc1C(NC(=O)Cn1cc(C2CC2)nn1)C1CC1 (configuration not stated) | 6.908 |
| CC(C)c1nc2c(n1C)CCN(CC(=O)Nc1cccnc1)C2 | 119.2 |
| COC(=O)c1cccc(S(=O)(=O)Nc2ccc(F)c(C(N)=O)c2)c1 | -1.482 |
| N#CC1(NC(=O)COc2cc(Cl)cc(Cl)c2)CCSC1 (configuration not stated) | -14.75 |
| CC(=O)NC1CCCc2c1[nH]c1ccc(F)cc21 (configuration not stated) | 97.09 |
| Cc1ccc(CNC(=O)Nc2nnc(C3CC3)s2)n1C | -14.35 |
| CSC(C)(C)CNC(=O)Nc1cccc(-c2nccn2C)c1 | -14.94 |
| CCNC(=O)N1C[C@@H]2OCC(=O)N(C(C)C)[C@@H]2C1 | -6.666 |

| SMILES | Percent Effect [%] |
| --- | --- |
| CCOc1cccc(NS(=O)(=O)c2cc(C)c(C(=O)O)s2)c1 | -3.705 |
| CS(=O)(=O)c1ccc(OCCNCc2cccc(F)c2)cc1 | -4.841 |
| CCOCC1CN(C(=O)C2CCOCC2)Cc2cnn(C)c21 (configuration not stated) | 76.58 |
| COc1cccc(C(=O)Nc2ccc(OC3CCN(C)CC3)cc2)c1 | 16.42 |
| CS(=O)(=O)N1CCC(Oc2ccc(C(=O)NC3CCCC3)cc2Cl)CC1 | -48.27 |
| CN(CC(N)=O)Cc1c(Cl)ccc2cccnc12 | 1.669 |
| O=C1CC(c2ccccc2)c2cnn(C3CCCC3)c2N1 (configuration not stated) | 5.906 |
| Cc1nnc(CN(Cc2ccccc2Br)C2CC2)o1 | -0.8138 |
| Cc1n[nH]c(C(=O)NCc2ccnc(OCC(F)(F)F)c2)c1Br | -11.41 |
| O=C(c1cccc(CNC/C=C/c2ccccc2)c1)N1CCCC1 | -7.138 |
| O=C(c1n[nH]cc1Cl)N1CCCC(n2nnc3cc(F)ccc32)C1 (configuration not stated) | 121.3 |
| Cc1nsc(N2CCN(C(=O)Nc3cccc(C#N)c3)CC2)n1 | -11.67 |
| COc1ccc(F)cc1C[S+]([O-])CC(=O)NCc1ccccc1C (configuration not stated) | 4.028 |
| CNCc1ccc([C@@H]2CN(C(C)=O)C[C@H]2C(=O)N(C)C)cc1.Cl | 99.26 |
| CC(=O)N(Cc1noc(C2CC2)n1)C1CCN(CC2CCOCC2)C1 (configuration not stated) | 115.6 |
| CCc1cnc(N)nc1NCc1ccc(OC)cc1OC | -6.529 |
| CN(C)Cc1nc(-n2cnc(C(=O)NC3CCCC3)c2)n2ccccc12 | 115.9 |
| Cc1ccnc(OC[C@]23COC[C@H]2CN(C(=O)c2cnccn2)C3)n1 | 95.8 |
| Cc1cccc(N2CCN(CCNC(=O)c3ccnn3C)CC2)c1 | 20.06 |
| CCOCCCNc1ncc(-c2cccc(F)c2)c(-c2nccn2C)n1 | 61.85 |
| CCOCC(=O)NCCn1ccc(-c2ccccn2)n1 | 107 |
